The entries come from a sample that favours hits as a whole.
RBX1-CUL1 inh – inhibitors of human ROC1-CUL1 ubiquitin ligase activity; 0.6% of 140,000 active; in vitro K48 di-Ub FRET, acceptor:donor ratio, 45 min; inhibition, % at 10 µM; E3 ubiquitin-protein ligase RBX1 (Homo sapiens) + Cullin-1 (Homo sapiens), P62877+Q13616; AID 1347404, 2020; in the data active means inhibition above about 25%
Target sequence (P62877 whole entry, looked up): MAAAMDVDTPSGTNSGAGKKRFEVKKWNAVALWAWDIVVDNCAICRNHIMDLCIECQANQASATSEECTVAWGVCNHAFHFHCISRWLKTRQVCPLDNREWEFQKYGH
Target sequence (Q13616 whole entry, looked up): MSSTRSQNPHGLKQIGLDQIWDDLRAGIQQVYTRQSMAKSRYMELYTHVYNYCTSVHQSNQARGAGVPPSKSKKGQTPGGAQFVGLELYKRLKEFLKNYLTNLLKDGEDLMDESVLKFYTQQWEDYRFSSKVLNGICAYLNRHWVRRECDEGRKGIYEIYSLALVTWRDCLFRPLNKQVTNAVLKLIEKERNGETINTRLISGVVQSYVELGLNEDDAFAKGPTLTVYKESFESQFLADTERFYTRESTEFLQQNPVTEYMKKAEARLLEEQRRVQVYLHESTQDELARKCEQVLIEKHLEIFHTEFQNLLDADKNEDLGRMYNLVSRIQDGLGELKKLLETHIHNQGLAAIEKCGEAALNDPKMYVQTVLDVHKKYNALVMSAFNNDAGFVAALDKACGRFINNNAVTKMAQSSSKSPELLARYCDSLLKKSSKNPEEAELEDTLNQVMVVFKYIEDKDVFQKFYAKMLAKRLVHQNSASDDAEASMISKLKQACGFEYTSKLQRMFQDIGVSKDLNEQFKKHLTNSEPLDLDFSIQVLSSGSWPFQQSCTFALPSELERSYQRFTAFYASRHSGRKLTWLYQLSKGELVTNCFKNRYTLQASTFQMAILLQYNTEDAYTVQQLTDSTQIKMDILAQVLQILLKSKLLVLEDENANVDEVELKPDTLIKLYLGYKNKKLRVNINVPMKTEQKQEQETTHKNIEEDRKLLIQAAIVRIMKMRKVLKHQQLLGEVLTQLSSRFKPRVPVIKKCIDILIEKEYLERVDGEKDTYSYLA
Each line names hits and unclear results; the compound was inactive in the other large screens.

Cc1ccc2nc(/C(C#N)=C/c3ccccc3Cl)[nH]c2c1	none
COc1ccccc1/C=C1\Oc2cccc(OC)c2C1=O	none
CCOc1ccc(OCC)c(N2C(=O)NC(=O)/C(=C\c3cccs3)C2=O)c1	none
CCCn1c(C)c(CC(=O)NC(C)C)c2c1CC(C)(C)CC2=O	none
COc1cccc(-c2cnc(-c3ccncc3)nc2C2CCN(Cc3ccc(OC)c(C)c3)CC2)c1	none
Cc1ccc(OCC(O)CN2CCC(C)CC2)cc1 (stereo not given)	none
C=CCSc1nc2sc3c(c2c(=O)n1CC)CC(C)(C)OC3	none
CC(=O)c1cc2c3c(c1)C1C=CCC1C(c1ccc([N+](=O)[O-])cc1)N3CC1CC=CC21 (stereo not given)	none
Cc1ccc(C(=O)/C=C/c2ccco2)c(O)c1	RBX1-CUL1 inh 34
CCOc1cc(CNc2ccc(N3CCCC3)cc2)cc(Cl)c1OC	RBX1-CUL1 inh 63
O=c1/c(=C\c2cc(Cl)ccc2O)sc2n1C(c1ccccc1)C1=C(N=2)c2ccccc2CC1 (stereo not given)	none
CCN(CC1CCN(C2CCN(C)CC2)CC1)C(=O)c1cc(C)[nH]n1	RBX1-CUL1 inh 26
CC(=N)C1C(=O)Oc2c(SCCO)c(SCCO)c(F)c(SCCO)c2C1=O (stereo not given)	none
O=C1NN(c2cccc(F)c2)C(=O)/C1=C/c1ccc(-c2ccc(Cl)cc2)o1	none
CCOc1cc(-c2ccc3c(c2)OCO3)cc(=Nc2ccc(NC(C)=O)cc2)c2c(C)oc(C)c12	none
CCN(CC)c1ccc(C=C2C(=O)N(c3ccccc3)C(=O)N(c3ccccc3)C2=O)cc1	none
Nc1ccccc1C(=O)Nc1cccc(Cl)c1	none
CCN1C(=O)S/C(=C/c2ccc(-c3cccc(C(=O)O)c3C)o2)C1=O	none
Cc1ccc(SCC(=O)Nc2cccc(-c3nnc(-c4ccc(C)cc4)o3)c2)cc1	none
O=C1NC(=S)N(c2cccc(F)c2)C(=O)/C1=C/c1ccc(N2CCCC2)o1	RBX1-CUL1 inh 26
CCOc1c(I)cc(I)cc1/C=C1/C(=O)N(c2ccc(Cl)c(Cl)c2)N=C1C	none
N#Cc1ccc(Oc2ccc3c4c(cccc24)C(=O)C3=O)cc1	none
C/C(Cl)=C/Cn1c(SCc2ccccc2Cl)nc2c1c(=O)[nH]c(=O)n2C	none
CNCc1cn(CC2CCCN(C(=O)Nc3ccc(C#N)cc3)C2)nn1 (stereo not given)	none
COc1ccc(/C=N/NC(=O)Cc2nnc(N)s2)c(OC)c1OC	none
CC(C)c1cc(N)cc(C(=O)O)c1O	none
Cc1cc(C)cc(NC(=O)c2sc3nc(-c4cc5ccccc5oc4=O)[nH]c(=O)c3c2C)c1	none
CCN(CC)c1ccc(/C=C2\C(=O)N(c3nnc(C)c(=O)[nH]3)N=C2C)cc1	RBX1-CUL1 inh 57
COc1ccc(/C=C2\C(=O)NN(c3ccc(Br)cc3)C2=O)cc1Br	none
N#C/C(=N\Nc1c(Cl)cc(Cl)cc1Cl)C(=O)c1ccccc1	none
O=C1c2ccccc2NC1C=NCCO (stereo not given)	none
O=C(Cn1nnnc1CN1CCCC1)N1CCN(C23CC4CC(CC(C4)C2)C3)CC1	none
O=C(O)c1ccc(-c2ccc(/C=C3\SC(=O)N(Cc4ccccc4)C3=O)o2)cc1Cl	RBX1-CUL1 inh 93
O=C(O)c1cc2cc(Br)ccc2oc1=O	none
CN(C)c1ccccc1/C=C1\Oc2ccccc2C1=O	RBX1-CUL1 inh 27
Cc1nc(N2CCC(C(=O)NC(Cn3ccnc3)c3ccccc3)CC2)nc2ccc(C(C)C)cc12 (stereo not given)	none
COc1c(I)cc(I)cc1/C=C1/C(=O)NN(c2ccc(Br)cc2)C1=O	RBX1-CUL1 inh 44.1
CCOc1ccc(OCC)c(N2C(=O)NC(=O)/C(=C\c3ccc(Br)o3)C2=O)c1	RBX1-CUL1 inh 76
O=C(CN1C(=O)S/C(=C\c2ccc(Cl)cc2)C1=O)Nc1ccc(C(=O)O)cc1	none
O=C1/C(=C\c2ccccc2)CCC/C1=C\c1ccccc1	none
CCOc1ccc(NC(=S)NCCO)cc1	none
Cc1cc(C)n2nc(C(=O)N3CCC4(CCCN(CC(C)(C)C)C4)C3)cc2n1 (stereo not given)	RBX1-CUL1 inh 29
Clc1cccc(-c2ccc(CNCC3CCNCC3)o2)c1	none
Cc1ccc2cc(C3=C/C(=C/c4ccc(N5CCOCC5)o4)C(=O)O3)ccc2c1	RBX1-CUL1 inh 96
COCCN1C(=O)CC(CC(=O)N2CCCC(C(=O)c3nccn3C)C2)(c2ccccc2F)C1=O (stereo not given)	none
Cc1ccc2cc(CNCC3CCCCC3)c(N3CCC(O)CC3)nc2c1	none
O=[N+]([O-])c1sccc1-c1ccsc1	RBX1-CUL1 inh 29
CCN(C)c1ccc(C=C2C(=O)N(C)C(=O)N(C)C2=O)cc1	none
O=C(CN1C(=O)S/C(=C/c2ccc(-c3ccc(Cl)c(C(=O)O)c3)o2)C1=O)Nc1ccccc1	RBX1-CUL1 inh 104
C=CCn1c(SCC(=O)Nc2cccc(C(F)(F)F)c2)nc2sc3c(c2c1=O)CCC3	none
CN(C)c1ccc(/C=C2\N=C(c3ccccc3)N(NC(=O)c3ccccc3Br)C2=O)cc1	RBX1-CUL1 inh 40
CCOC(=O)c1c2c(n3ccccc13)C(=O)c1ccccc1C2=O	none
CC(=O)c1ccccc1Sc1ccc(Cl)cc1	none
COC(=O)C1CCN(CC(O)COc2cccc(CN3CCSCC3)c2)CC1 (stereo not given)	none
O=C(Nc1ccc(Br)cc1F)c1ccccc1	none
Cc1cccc2c(C(=O)N(C)C)cc(-c3cnn(Cc4ccccc4)c3)nc12	none
Cn1cccc1/C=C/c1cc(Br)c(/C=C/c2cccn2C)cc1Br	RBX1-CUL1 inh 95
O=C1C(Cl)=CC(=NS(=O)(=O)c2cccs2)c2ccccc21	RBX1-CUL1 inh 41.4
CCCN1CCN(CCCNC(=O)c2ccc3c(c2)sc2nc(-c4ccc(OCC)cc4)cn23)CC1	none
Cc1cnc(CN(C)C(=O)C2(N3C[C@@H](C)O[C@@H](C)C3)Cc3ccccc3C2)[nH]1	none
CC(C)C/C(=N\NC(=O)CNC(=O)c1ccc2c(c1)OCO2)c1ccccc1	none
CCCCOc1ccc(NC(=O)CC2C(=O)N(Cc3ccccc3)C(=S)N2c2cnn(Cc3ccc(F)cc3)c2)cc1 (stereo not given)	none
O=S(=O)(Nc1cccc(I)c1)c1ccccc1	none
CCOc1cc(C(c2c(C)[nH][nH]c2=O)c2c(C)[nH][nH]c2=O)ccc1OCc1cccc2ccccc12	RBX1-CUL1 inh 45
O=C(/C=C\c1ccco1)Nc1cccc(C(=O)Nc2cccc(O)c2)c1	none
C=CCN1C(=O)/C(=C/c2cc(Br)cc(OC)c2OC)C(=O)NC1=S	none
CC(=O)N1CCN(S(=O)(=O)c2ccc(F)cc2)CC1	none
COCCN1CCCC2(CCN(C(=O)CCc3ccc(C)cc3)C2)C1=O (stereo not given)	none
COc1cc(C2c3cc4c(cc3OC(=N)C2C#N)OCO4)ccc1OCc1ccc(C)cc1 (stereo not given)	none
COc1cc(/C=C2\C(=O)NC(=O)N(c3cc(C)cc(C)c3)C2=O)cc(Br)c1O	none
C=CCn1c(Sc2nc3c(C(=O)OCC)nnn3c3ccccc23)nnc1-c1ccccc1	none
O=C1NC(=S)NC(=O)C1=Cc1cc(Br)c(Sc2ccc(Cl)cc2)o1	none
C[C@@H]1CN(Cc2c(C(=O)N3CCN(C4CCCCC4)CC3)nc3ccccn23)C[C@H](C)O1	none
C=C(C)Cn1c(=O)c2c(nc3n2CC(C)=NN3C/C=C/C)n(C)c1=O	none
COc1ccc(S(=O)(=O)Nc2ccc(-c3cn4c(C)csc4n3)cc2)cc1	none
Cc1ccc2c(c1)C(=O)C(C(c1ccc(N(C)C)cc1)C1C(=O)Oc3ccc(C)cc3C1=O)C(=O)O2 (stereo not given)	none
CN1CCN([C@@H]2CCN(Cc3cccc4c3oc3ccccc34)C[C@H]2O)CC1	none
Cc1c(-c2ccc(OC(C)C)cc2)nc2ccc(Br)cc2c1C(=O)O	none
O=C(c1ccccn1)N1CCCC(CCc2ccc(F)cc2F)C1 (stereo not given)	none
Cc1cc(=O)[nH]c(Sc2ccc([N+](=O)[O-])cc2[N+](=O)[O-])n1	none
O=C(N/N=C/c1ccc(-c2cccc(C(=O)O)c2)o1)Nc1ccc(Cl)cc1	none
Cc1cccc(/C=N/Nc2cc(N3CCCCC3)nc(N3CCCCC3)n2)c1	none

Screening data deposited in PubChem BioAssay by Pan Lab, Icahn School of Medicine at Mount Sinai.
